Measured values taken from PubChem BioAssay AID1529 (NMMLSC, 2009).
Out of some 290,000 compounds screened, about 4,200 (1.4%) were called active. The sample as a whole holds a higher share of actives than the screen did. A number with no mark means an inactive call.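 Rule for the calls: active = binding response more than 3 SD above or below the average of its plate-row segment, actives on both sides; inconclusive = wells at one plate position flagged as instrument error; inactive = the rest.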

Target: Mitogen-activated protein kinase kinase kinase 3 (Homo sapiens) (UniProt Q99759)
Experiment: compounds raising or lowering MEK5 association with MEKK3 PB1 – biochemical, wildtype MEKK3, multiplex bead flow cytometry, Alexa488-MEK5, primary screen (AID 1529);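 note: Alexa488 bead fluorescence after subtracting the streptavidin-only scavenger bead signal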
Settings: bead-based flow cytometry, Alexa488-MEK5 binding to MEKK3; at 10 µM; actives lie on both sides; 0 = blocked by unlabeled MEK5, 100 = vehicle

Mitogen-activated protein kinase kinase kinase 3 (Homo sapiens), sequence (Q99759 whole entry, looked up): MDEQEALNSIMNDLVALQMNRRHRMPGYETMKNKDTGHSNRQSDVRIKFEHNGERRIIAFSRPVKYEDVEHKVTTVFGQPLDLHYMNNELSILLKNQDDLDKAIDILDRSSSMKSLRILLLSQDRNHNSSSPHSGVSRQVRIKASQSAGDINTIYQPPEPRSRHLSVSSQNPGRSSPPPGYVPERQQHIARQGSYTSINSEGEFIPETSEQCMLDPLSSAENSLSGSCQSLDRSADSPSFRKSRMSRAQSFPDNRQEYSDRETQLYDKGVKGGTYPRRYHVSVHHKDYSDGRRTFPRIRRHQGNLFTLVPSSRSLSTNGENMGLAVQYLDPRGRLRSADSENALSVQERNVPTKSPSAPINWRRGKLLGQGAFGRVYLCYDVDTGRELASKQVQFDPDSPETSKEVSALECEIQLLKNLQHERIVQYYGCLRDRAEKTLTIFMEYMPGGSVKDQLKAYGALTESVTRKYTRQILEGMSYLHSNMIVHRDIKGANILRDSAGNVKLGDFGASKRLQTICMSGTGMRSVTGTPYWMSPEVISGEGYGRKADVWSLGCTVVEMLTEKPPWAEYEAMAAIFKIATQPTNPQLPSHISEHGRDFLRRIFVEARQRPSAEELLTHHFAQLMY

| SMILES | binding response (% of control) |
| --- | --- |
| CCn1c(NCCc2ccc(OC)c(OC)c2)nc2c1c(=O)n(C)c(=O)n2C | 103% |
| CC1CCCC(C)N1C(=O)CSc1nnnn1C1CCCC1 (stereo unspecified) | 101% |
| O=C(Cc1cc(=O)[nH][nH]1)N/N=C/c1ccccc1[N+](=O)[O-] | 121% |
| CCCn1nnnc1NCc1ccc(OC)cc1 | 111% |
| CCOC(=O)N1CCN(C(=O)c2cn(C)c3ccc(S(=O)(=O)N(CC)CC)cc3c2=O)CC1 | 98% |
| CCOc1ccc(NC(=O)C2CCN(C(=O)N3CCOc4ccccc43)CC2)cc1 | 103% |
| COc1ccc(C(=O)CSc2nnc(COc3ccccc3)n2Cc2ccco2)cc1 | 102% |
| Cc1cc(OCCOc2cccc3cccnc23)c(C)cc1Cl | 101% |
| CCCCC1(C(=O)OCC)NC(c2ccc(O)cc2)C2C(=O)N(c3ccccc3)C(=O)C21 (stereo unspecified) | 104% |
| Cc1[nH][nH]c(=O)c1C(c1ccc2c(c1)OCO2)c1c(C)[nH][nH]c1=O | 102% |
| O=C(Nc1ccccc1)/C(=C/c1ccc([N+](=O)[O-])cc1)NC(=O)c1ccccc1 | 111% |
| CN(CC(=O)Nc1ccc(F)cc1)C(=O)c1ccc(-c2ccc(Cl)cc2)o1 | 105% |
| COc1ccccc1N(CC(=O)N/N=C(\C)c1ccccc1O)S(=O)(=O)c1ccc(C)cc1 | 102% |
| Cc1cnc(NC(=O)CSc2nnc(C)s2)s1 | 100% |
| Cc1cnc(NC(=O)Cn2cnc3c2c(=O)n(C)c(=O)n3C)s1 | 136% (active) |
| CN1CCN(C(=O)c2ccccc2NC(=O)COc2ccccc2Cl)CC1 | 101% |
| O=c1cc(N2CCCCC2)c(-c2ccccc2)nn1Cc1cccc(F)c1 | 157% (active) |
| CC(C)CN(Cc1c(O)ccc2c(=O)c(-c3ccccc3)coc12)CC(C)C | 102% |
| NC(=O)COC(=O)c1ccc2c(c1)C(=O)N(Cc1ccco1)C2=O | 99% |
| COc1cccc(NC(=O)[C@H](Cc2c[nH]c3ccccc23)NC(=O)[C@@H]2Cc3ccccc3CN2)c1 | 101% |
| O=C(c1ccco1)N1CCN(c2cccc(Cl)c2)CC1 | 2% [inhibitor] (active) |
| CCn1c(=S)sc2c(=O)n(CC(=O)Nc3cccc(Br)c3)c(C)nc21 | 102% |
| COc1ccc(CNC(=O)c2nnn(CC(=O)Nc3cc(C)cc(C)c3)c2N)cc1 | 100% |
| COCOc1cc(O)c(C(=O)/C=C/c2ccc(OCOC)c(OCOC)c2)c(OCOC)c1 | 104% |

| SMILES | binding response (% of control) |
| --- | --- |
| COc1ccc(/C=C2\SC(=O)N(CCC(=O)NCCCn3ccnc3)C2=O)cc1 | 100% |
| CCc1noc(C)c1C(=O)N1CCCC(N2CCN(c3ccc(F)cc3)CC2)C1 (stereo unspecified) | 91% |
| O=C1CCN(CCCc2ccccc2)CCN1CCO | 101% |
| COC(=O)CCc1sc(Nc2ccc(Br)cc2)nc1-c1ccc(OC)cc1 | 136% (active) |
| CCOc1ccc(CN2CCN(Cc3c[nH]c4ccccc34)CC2)cc1 | 99% |
| O=C(O)/C=C\C(=O)Nc1ccc(OCc2ccccc2)cc1 | 130% (active) |
| NS(=O)(=O)c1ccc(-c2ccc(/C=C3\SC(=O)NC3=O)o2)cc1 | 100% |
| COC(=O)c1c(NC(=O)c2ccccc2F)sc2c1C(C(=O)OC)CC2 (stereo unspecified) | 98% |
| CC(C)CCC(C)NC(=O)c1ccc2nccnc2c1 (stereo unspecified) | 61% |
| Cc1[nH]c2ccc(S(N)(=O)=O)cc2c1C | 81% [inhibitor] (active) |
| Cc1ccc(C(=O)N2CCN(C(=O)N3CCOCC3)CC2)cc1 | 107% |
| COc1cc(-c2nnc(Cn3cc(C(F)(F)F)ccc3=O)o2)cc(OC)c1OC | 2% [inhibitor] (active) |
| O=c1c2ccccc2ncn1CCCCOc1ccccc1F | 103% |
| CC(=O)Nc1ccc(NC(=O)COc2ccccc2C(=O)Nc2cccc(Cl)c2Cl)cc1 | 184% (active) |
| Cn1c(=O)c2c(nc(N/N=C/c3cccs3)n2Cc2ccc(Br)cc2)n(C)c1=O | 131% (active) |
| COCC(C)NC(=O)COc1nncc2ccccc12 (stereo unspecified) | 39% [inhibitor] (active) |
| O=S(=O)(c1ccccc1)c1nc(Cc2ccccc2)oc1N1CCOCC1 | 98% |
| CC(=O)c1c(C)oc2ccc(NS(=O)(=O)c3ccccc3)cc12 | 101% |
| COC(=O)c1nc2n(n1)C(c1ccc([N+](=O)[O-])cc1)C(C(=O)Nc1ccc(Cl)cc1)=C(C)N2 (stereo unspecified) | 139% (active) |
| CC1(C)OC(=O)N2CCc3ccccc3C21C (stereo unspecified) | 129% (active) |
| OCc1ccc(OCCCOc2cccc3cccnc23)cc1 | 106% |
| Cn1nnnc1NCc1ccc(Cl)c(Cl)c1 | 105% |
| C=CCn1c(-c2sc(-c3ccccc3)nc2C)n[nH]c1=S | 99% |
| CCO[C@@H]1OC(C(=O)N2CCOCC2)=C[C@H](C)[C@H]1CCCO | 99% |

| SMILES | binding response (% of control) |
| --- | --- |
| O=C(O)C(c1ccccc1)N1C(=O)/C(=C\c2ccc(-c3cccc(Cl)c3)o2)SC1=S (stereo unspecified) | 96% |
| N#Cc1ccc(CSc2ncccn2)cc1 | 101% |
| CC(C)CNC(=O)C(=O)NCc1ccccc1 | 96% |
| CCc1ccc(C(=O)COC(=O)c2ccco2)cc1 | 103% |
| Cc1ccc(NC(=O)Cc2nnc(SCC(=O)Nc3nncs3)n2C)cc1 | 97% |
| CCc1ccc2nc(Nc3ncc(C(C)=O)c(C)n3)nc(C)c2c1 | 49% [inhibitor] (active) |
| C=CCOC(=O)C1=C[C@H](c2ccc(Br)cc2)C[C@H](OCCCCO)O1 | 99% |
| CCCC[C@@H]1CN=C(N)N1CCc1cccc(F)c1 | 106% |
| CCNS(=O)(=O)c1ccc(CCC(=O)N2CCN(c3cc(Cl)ccc3C)CC2)cc1 | 103% |
| CCOc1ccc(NC(=O)Nc2cc(C)on2)cc1 | 102% |
| CCNC(=O)CSc1nc(-c2ccccc2)cs1 | 132% (active) |
| COC(=O)c1cc(C(=O)OC)cc(N2C(=O)CC(N3CCN(c4ccccc4)CC3)C2=O)c1 (stereo unspecified) | 103% |
| O=C(c1ccc(Br)o1)N(c1ccccn1)C1CCCCC1 | 131% (active) |
| COc1cccc(C(C(=O)NC2CCCC2)N(C(=O)c2ccco2)c2cccc(C(C)=O)c2)c1OC (stereo unspecified) | 98% |
| COc1cc(/C=N/NC(=O)CNC(=O)c2ccncc2)ccc1OC(C)=O | 105% |
| CCOC(=O)c1ccc(CS(=O)c2ccc(Cl)cc2)o1 (stereo unspecified) | 100% |
| O=C(O)C1=NN(c2c(F)c(F)cc(F)c2F)C(=O)CC1 | 95% |
| Cc1ccc(C(=O)N/C(=C/c2ccco2)C(=O)NCCc2c[nH]c3ccccc23)cc1C | 73% [inhibitor] (active) |
| CCOC(=O)C1CCN(C(=O)CN2C(=O)c3cccnc3Oc3ccc(C)cc32)CC1 | 103% |
| CCN(CC)CCOCCOc1ccc(Cl)c2ccccc12 | 3% [inhibitor] (active) |
| COc1ccc(C(C(=O)NC(C)(C)C)N(Cc2ccc(F)cc2)C(=O)CCC(=O)Nc2cc(C)on2)cc1 (stereo unspecified) | 100% |
| Cc1ccc(-n2nc(C)c(/C=N/NC(=O)c3cccs3)c2Cl)cc1 | 106% |
| CCOc1cc(C(=O)OCC(=O)Nc2cccc(C)c2)ccc1OCC(=O)N1CCOCC1 | 137% (active) |
| NC(=O)c1c(NC(=O)c2ccccc2)sc2c1CCCC2 | 102% |

| SMILES | binding response (% of control) |
| --- | --- |
| CC(=O)N(C)c1ccc(NC(=O)C(F)(F)F)cc1 | 2% [inhibitor] (active) |
| CCC/C(O)=C1\C(=O)CC(C)(C)CC1=Nc1ccccc1OC | 102% |
| CNC(C)C#Cc1ccc2sc3cc(OC)c(OC)cc3c(=O)c2c1 (stereo unspecified) | 110% |
| CCc1ccc2nc3sc(C(=O)Nc4nnc(CC)s4)c(N)c3cc2c1 | 103% |
| COc1ccc(OCCCCN2CCC(C)CC2)cc1 | 108% |
| CCc1ccc(-c2cc(C)no2)cc1S(=O)(=O)NCCc1ccc(S(N)(=O)=O)cc1 | 104% |
| COc1ccc(S(=O)(=O)NC(C)c2ccccc2)cc1C(=O)N1CCCCC1 (stereo unspecified) | 103% |
| CCc1nn(CCCC(=O)Nc2ccc(C)cc2C)c(=O)c2cc3occc3n12 | 99% |
| CCCn1c(C)cc(/C=C(\C#N)C(=O)OCC(=O)Nc2cc(OC)c(OC)c(OC)c2)c1C | 101% |
| COc1ccc(OC)c(/C(C)=N\NC(=O)c2cc3cc(Cl)ccc3n2C)c1 | 103% |
| O=Cc1ccc(Oc2cccc(C(F)(F)F)c2)nc1 | 98% |
| COc1cccc(CC2(CO)CCCN(Cc3ccc(OC(F)F)cc3)C2)c1 (stereo unspecified) | 109% |
| COc1ccc(-n2cc(-c3ccccc3)c3c(=S)nc[nH]c32)cc1 | 101% |
| CCOC(=O)CN(C)S(=O)(=O)c1ccc(-c2cc(C(=O)OC)sc2C(F)(F)F)cc1 | 129% (active) |
| CCOc1ccccc1NC(=S)N1CCN(c2cccc(C)c2C)CC1 | 102% |
| CCCN1CCn2c3c(c4cc(Br)ccc42)CCCC31 (stereo unspecified) | 96% |
| CC(C)Nc1nnc(SCC(=O)/C=C2\N(C)c3ccccc3C2(C)C)s1 | 101% |
| Cc1cnc(CN(C)C(=O)C2CCC(=O)N(CCc3cccc(F)c3)C2)[nH]1 (stereo unspecified) | 104% |
| CCO[C@H]1OC(C(=O)N2CCCCCCC2)=C[C@@H](c2ccc(C(F)(F)F)cc2)[C@@H]1CCCO | 107% |
| CC1CCN(C2=NC(=O)/C(=C/c3cn[nH]c3-c3ccccc3)S2)CC1 | 130% (active) |
| CC(C)(C)NC(=O)/C(=C/c1cccnc1)NC(=O)c1ccco1 | 101% |
| CCOC(=O)c1cn[nH]c1NC(=S)Nc1ccccc1 | 93% |
| Cc1ccc(O)c(/C=N/NC(=O)COc2ccc3c(C)cc(=O)oc3c2)c1 | 99% |
| CCOc1ccc(NC(=O)Nc2ccc(N(C)C(C)=O)cc2)cc1 | 101% |
